Publication PMC8384837, “Expanding the binding specificity for RNA recognition by a PUF domain”

Columns and labels:
Experiment in all cases: yeast three-hybrid, YBZ-1, SC-Leu-His + 0.5 mM 3-AT, 4 days
Conditions in all cases: tags: N-Gal4 AD-HA kept; label: inside an RPR1-promoter hybrid RNA with tandem MS2 sites; ssRNA
[1] = target: PUM1 PUF domain R8-KYK (Homo sapiens, UniProt Q14671 828-1176, N1122K;Q1126K)
Summary of the method: (§1)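 The interaction score is the log change in variant frequency from input to selection. Scores were computed in log2 with a pseudocount of 1 for absent variants, using Illumina sequencing of PCR-amplified repeat regions. The input came from four days on SC-Leu and the selection from four days on SC-Leu-His + 0.5 mM 3-AT. The cells were strain YBZ-1 (LexA–MS2 coat fusion, HIS3 reporter) co-expressing Pumilio-1 PUF domain libraries and matching RNA elements from a centromeric plasmid.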

[2] = target: PUM1 PUF domain R8-GHR (Homo sapiens, UniProt Q14671 828-1176, N1122G;Y1123H;Q1126R)
Summary of the method: as §1

[3] = target: PUM1 PUF domain R8-RYW (Homo sapiens, UniProt Q14671 828-1176, N1122R;Q1126W)
Summary of the method: as §1

[4] = target: PUM1 PUF domain R7-RGF (Homo sapiens, UniProt Q14671 828-1176, S1079R;N1080G;E1083F)
Summary of the method: as §1

[5] = target: PUM1 PUF domain R3-SNR (Homo sapiens, UniProt Q14671 828-1176, C935S;R936N;Q939R)
Summary of the method: as §1

[6] = target: PUM1 PUF domain R3-MSR (Homo sapiens, UniProt Q14671 828-1176, C935M;R936S;Q939R)
Summary of the method: as §1

[7] = target: PUM1 PUF domain R5-MYC (Homo sapiens, UniProt Q14671 828-1176, C1007M;R1008Y;Q1011C)
Summary of the method: as §1

[8] = target: PUM1 PUF domain R5-KYC (Homo sapiens, UniProt Q14671 828-1176, C1007K;R1008Y;Q1011C)
Summary of the method: as §1

[9] = target: PUM1 PUF domain R5-FRW (Homo sapiens, UniProt Q14671 828-1176, C1007F;Q1011W)
Summary of the method: as §1

[10] = target: PUM1 PUF domain R5-FHK (Homo sapiens, UniProt Q14671 828-1176, C1007F;R1008H;Q1011K)
Summary of the method: as §1

[11] = target: PUM1 PUF domain R7-ENR (Homo sapiens, UniProt Q14671 828-1176, S1079E;E1083R)
Summary of the method: as §1

[12] = target: PUM1 PUF domain R5-PRS (Homo sapiens, UniProt Q14671 828-1176, C1007P;Q1011S)
Summary of the method: as §1

[13] = target: PUM1 PUF domain R5-KWA (Homo sapiens, UniProt Q14671 828-1176, C1007K;R1008W;Q1011A)
Summary of the method: as §1

[14] = target: PUM1 PUF domain R5-KHH (Homo sapiens, UniProt Q14671 828-1176, C1007K;R1008H;Q1011H)
Summary of the method: as §1

[15] = target: PUM1 PUF domain R1-KLC (Homo sapiens, UniProt Q14671 828-1176, S863K;R864L;Q867C)
Summary of the method: as §1

[16] = target: PUM1 PUF domain R4-DRC (Homo sapiens, UniProt Q14671 828-1176, N971D;H972R;Q975C)
Summary of the method: as §1

[17] = target: T1, PUM1 PUF domain R6-VFI (Homo sapiens, UniProt Q14671 828-1176, N1043V;Y1044F;Q1047I)
T1 sequence: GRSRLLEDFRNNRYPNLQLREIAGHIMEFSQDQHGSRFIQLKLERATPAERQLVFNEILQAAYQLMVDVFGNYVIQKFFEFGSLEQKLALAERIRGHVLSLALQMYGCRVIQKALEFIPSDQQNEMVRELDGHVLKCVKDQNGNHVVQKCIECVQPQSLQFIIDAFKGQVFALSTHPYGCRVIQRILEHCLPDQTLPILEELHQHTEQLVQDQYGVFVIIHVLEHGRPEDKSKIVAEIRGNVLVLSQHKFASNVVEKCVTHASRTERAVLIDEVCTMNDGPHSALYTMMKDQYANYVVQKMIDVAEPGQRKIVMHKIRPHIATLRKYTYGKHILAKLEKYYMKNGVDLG
Summary of the method: as §1

[18] = target: PUM1 PUF domain R4-WAA (Homo sapiens, UniProt Q14671 828-1176, N971W;H972A;Q975A)
Summary of the method: as §1

[19] = target: PUM1 PUF domain R4-MHW (Homo sapiens, UniProt Q14671 828-1176, N971M;Q975W)
Summary of the method: as §1

[20] = target: PUM1 PUF domain R3-LSC (Homo sapiens, UniProt Q14671 828-1176, C935L;R936S;Q939C)
Summary of the method: as §1

With “GGCUAGAACUAGUGGAUCCCCCGGCGCCCGGCGGCUCGAGCCCGGGUAAGCGUAAAUAGUCUGCAUGCCGCCGGGCGCCAUGCCUGCAGGUCGACUCUAGAAAACAUG” the binding signal [1] was 3.86 log2 enrichment (interaction score), the binding signal [2] was 3.27 log2 enrichment (interaction score) and the binding signal [3] was 5.69 log2 enrichment (interaction score).

With “GGCUAGAACUAGUGGAUCCCCCGGCGCCCGGCGGCUCGAGCCCGGGUAAGUUUAAAUAGUCUGCAUGCCGCCGGGCGCCAUGCCUGCAGGUCGACUCUAGAAAACAUG” the binding signal [4] was 3.87 log2 enrichment (interaction score).

In the case of “GGCUAGAACUAGUGGAUCCCCCGGCGCCCGGCGGCUCGAGCCCGGGUAAGUGUAAGUAGUCUGCAUGCCGCCGGGCGCCAUGCCUGCAGGUCGACUCUAGAAAACAUG”, the binding signal [5] is reported as 0.8 log2 enrichment (interaction score) and the binding signal [6] is reported as 3.44 log2 enrichment (interaction score).

With “GGCUAGAACUAGUGGAUCCCCCGGCGCCCGGCGGCUCGAGCCCGGGUAAGUGUUAAUAGUCUGCAUGCCGCCGGGCGCCAUGCCUGCAGGUCGACUCUAGAAAACAUG” the binding signal [7] was 2.86 log2 enrichment (interaction score), the binding signal [8] was 5.51 log2 enrichment (interaction score) and the binding signal [9] was 3.35 log2 enrichment (interaction score). For the same sequence, the binding signal [10] was 4.76 log2 enrichment (interaction score).

In the case of “GGCUAGAACUAGUGGAUCCCCCGGCGCCCGGCGGCUCGAGCCCGGGUAAGUGUCAAUAGUCUGCAUGCCGCCGGGCGCCAUGCCUGCAGGUCGACUCUAGAAAACAUG”, the binding signal [9] is reported as 3.47 log2 enrichment (interaction score).

“GGCUAGAACUAGUGGAUCCCCCGGCGCCCGGCGGCUCGAGCCCGGGUAAGUCUAAAUAGUCUGCAUGCCGCCGGGCGCCAUGCCUGCAGGUCGACUCUAGAAAACAUG” was tested, and the binding signal [11] was 3.14 log2 enrichment (interaction score).

“GGCUAGAACUAGUGGAUCCCCCGGCGCCCGGCGGCUCGAGCCCGGGUAAGUGUGAAUAGUCUGCAUGCCGCCGGGCGCCAUGCCUGCAGGUCGACUCUAGAAAACAUG” was tested, and the binding signal [12] was 1.55 log2 enrichment (interaction score), the binding signal [13] was 2.43 log2 enrichment (interaction score) and the binding signal [7] was 4.74 log2 enrichment (interaction score). For the same sequence, the binding signal [10] was 3.51 log2 enrichment (interaction score) and the binding signal [14] was 2.08 log2 enrichment (interaction score).

With “GGCUAGAACUAGUGGAUCCCCCGGCGCCCGGCGGCUCGAGCCCGGGUAAGUGUAAAUUGUCUGCAUGCCGCCGGGCGCCAUGCCUGCAGGUCGACUCUAGAAAACAUG” the binding signal [15] was 5.07 log2 enrichment (interaction score).

In the case of “GGCUAGAACUAGUGGAUCCCCCGGCGCCCGGCGGCUCGAGCCCGGGUAAGUGUAAAUAGUCUGCAUGCCGCCGGGCGCCAUGCCUGCAGGUCGACUCUAGAAAACAUG”, the binding signal [1] is reported as 2.92 log2 enrichment (interaction score), the binding signal [12] is reported as 4.36 log2 enrichment (interaction score) and the binding signal [2] is reported as 1.48 log2 enrichment (interaction score). The binding signal [3] was 4.31 log2 enrichment (interaction score), the binding signal [8] was 5.13 log2 enrichment (interaction score) and the binding signal [9] was 1.07 log2 enrichment (interaction score). The binding signal [16] was 5.15 log2 enrichment (interaction score), the binding signal [17] was 3.71 log2 enrichment (interaction score) and the binding signal [18] was 1.39 log2 enrichment (interaction score).

In the case of “GGCUAGAACUAGUGGAUCCCCCGGCGCCCGGCGGCUCGAGCCCGGGUAAGUGUAUAUAGUCUGCAUGCCGCCGGGCGCCAUGCCUGCAGGUCGACUCUAGAAAACAUG”, the binding signal [19] is reported as 3.93 log2 enrichment (interaction score) and the binding signal [18] is reported as 4.4 log2 enrichment (interaction score).

“GGCUAGAACUAGUGGAUCCCCCGGCGCCCGGCGGCUCGAGCCCGGGUAAGUGUAAUUAGUCUGCAUGCCGCCGGGCGCCAUGCCUGCAGGUCGACUCUAGAAAACAUG” was tested, and the binding signal [5] was 3.93 log2 enrichment (interaction score), the binding signal [20] was 2.84 log2 enrichment (interaction score) and the binding signal [6] was 2.82 log2 enrichment (interaction score).
